According to PubChem BioAssay AID504437 (Emory University Molecular Libraries Screening Center, 2011):
Out of some 2,100 compounds screened, about 940 (45%) were called active.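 How the source made its calls: active means mean of three repeat readings of reporter signal inhibition above a set limit (cut at about 70% in these data); inactive means the rest.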 The set was probably picked from earlier hits. A selection follows.

Assay: retest of CHOP induction inhibitors, confirmation, cell-based (AID 504437);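 further: 0% = tunicamycin plus vehicle and 100% = wells lacking tunicamycin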
Details: CHO-CHOP promoter luciferase reporter, tunicamycin-induced, luminescence; at 10 µM; hits give high values

| Structure (SMILES) | inhibition |
| --- | --- |
| Fc1ccccc1/C=C1\CCCC2=C1Nc1ncnn1C2c1ccccc1F (stereo not drawn) | 6.7% (inactive) |
| Cc1c(-c2ccccc2)n[nH]c1C(=O)N=Nc1c(O)[nH]c2ccccc12 | -12.3% (inactive) |
| Cc1cccc(OCc2nnc(SCc3nc4cc(C(F)(F)F)ccc4c(=O)[nH]3)o2)c1 | 114% (active) |
| Oc1ccc(/C=N/N(Cc2ccccc2)c2ccccc2)cc1 | 30.1% (inactive) |
| Oc1cccc(C2c3[nH]c4ccccc4c3CCN2Cc2cnn(-c3ccccc3)c2)c1 (stereo not drawn) | -4.4% (inactive) |
| Cc1ccc(-n2ncc3c2ncn2nc(-c4ccco4)nc32)c(C)c1 | -1.3% (inactive) |
| COc1cc(C(=O)OC(C)C(=O)NCC2CCCCC2)cc(NC(=O)c2ccco2)c1OC (stereo not drawn) | 93% (active) |
| C=C(C)C(=O)O[C@H]1C/C(C)=C\C(=O)/C=C(\C)[C@H](O)[C@@H]2OC(=O)C(=C)[C@@H]21 | 43.7% (inactive) |
| CN1C(=O)/C(=C/c2ccc(C(=O)NC3CCCC3)cc2)Oc2ccccc21 | -73.2% (inactive) |
| O=C(CCl)Nc1ccc(Sc2ccc(NC(=O)CCl)cc2)cc1 | 113% (active) |
| Fc1ccccc1C(c1nnnn1Cc1ccc2c(c1)OCO2)N1CCN(Cc2ccccc2)CC1 (stereo not drawn) | 22.4% (inactive) |
| Cc1cccc(NC(=O)Nc2cccc(Oc3c(F)c(F)c(F)c(F)c3F)c2)c1 | 69.3% (inactive) |
| CCOC(=O)c1c(C)[nH]c2c1-c1ccccc1C(=O)C2=O | 122% (active) |
| O=C1C=C(c2ccc(Cl)cc2)C(=O)N1Nc1ccccc1 | -116% (inactive) |
| O=C(/C=C/Sc1ncn[nH]1)c1ccc(Cl)cc1 | 98% (active) |
| COc1ccc(/C=C/C(=O)Nc2c(C)nn(C)c2C)cc1COc1ccc(Br)cc1 | 20.4% (inactive) |
| COc1ccc(-n2c(SCC(=O)Nc3sc4c(c3C#N)CCCC4)nnc2-c2ccc(O)cc2)cc1 | 37.1% (inactive) |
| Cc1ccc(NC(=S)NC(NC(=O)Cc2cccc3ccccc23)C(Cl)(Cl)Cl)cc1 (stereo not drawn) | 72.1% (active) |
| Cc1ccc(-n2nc(C)c(/C=N/NC(=O)c3cccs3)c2Cl)cc1 | -50.9% (inactive) |
| Cc1c(C(=O)Nc2cccc(Cl)c2)cn2c(nc3ccccc32)c1C#N | 33.5% (inactive) |
| N#CC(C(=O)c1ccc(S(=O)(=O)N2CCCCCC2)cc1)c1nc2ccccc2[nH]1 (stereo not drawn) | -6.4% (inactive) |
| CCCOc1ccc(Cc2c(Cl)nc(SC)nc2NC)cc1 | 104% (active) |
| O=C(Cn1cc(C(F)(F)F)ccc1=O)N/N=C/c1ccc(Cl)cc1Cl | 27.2% (inactive) |
| COc1cc(/C=N/O)cc(Br)c1OCc1cccc(Cl)c1 | 138% (active) |
| COc1cc(/C=N/NC(=O)Nc2ccccc2)ccc1OCCOc1ccccc1C | 86.2% (active) |
| NC(=O)CC(NC(=O)Cc1cccc2ccccc12)c1ccc(NCc2cc(F)ccc2F)c([N+](=O)[O-])c1 (stereo not drawn) | 87.6% (active) |

| Structure (SMILES) | inhibition |
| --- | --- |
| NC(=O)COc1ccc(C23CC4CC(CC(C4)C2)C3)cc1 | 7.3% (inactive) |
| O=C(NNc1ccccc1Cl)C(O)(c1cccc(C(F)(F)F)c1)c1cccc(C(F)(F)F)c1 | 54.8% (inactive) |
| CSc1nc(-c2ccccc2)nc(C(Cl)Cl)n1 | 96.2% (active) |
| Clc1ccc(Nc2nc(-c3cccs3)cs2)nc1 | 124% (active) |
| CC(C)(C)c1ccc(Oc2ccc(N)cc2)cc1 | 117% (active) |
| COC(=O)/C=C\C(=O)Nc1cccc([N+](=O)[O-])c1 | 101% (active) |
| CCCCSc1nc2c(c(=O)n1CC)SC(C)C2 (stereo not drawn) | 58.6% (inactive) |
| O=[N+]([O-])c1cccc(-c2nnc3c4ccccc4c4ccccc4n23)c1 | 23.3% (inactive) |
| Cc1nc(SCC(=O)Nc2cc(C)on2)c2c3c(sc2n1)CCCC3 | 80.7% (active) |
| CCCCc1nc(NCCN)c(C#N)c2c1CSC(C)(C)C2 | 82.5% (active) |
| CCCCCCn1c(CN2CCCC(C)C2)nc2c1c(=O)n(C)c(=O)n2C (stereo not drawn) | 97.6% (active) |
| CCOC(=O)C1=C(c2ccc(OC)cc2)C(=O)c2ccccc2C1=O | 110% (active) |
| Clc1cccc(CN2COc3c(cc(Cl)c4cccnc34)C2)c1 | -62% (inactive) |
| OC(CNCC1CCCO1)Cn1c2ccc(Br)cc2c2cc(Br)ccc21 (stereo not drawn) | 81.5% (active) |
| CS(=O)(=O)N(CC(=O)Nc1ccc(Cl)c(Cl)c1)C1CCCCC1 | 33.2% (inactive) |
| COc1cccc(-c2nnc(NC(=O)c3ccc(S(=O)(=O)N(CC(C)C)CC(C)C)cc3)o2)c1 | 110% (active) |
| CCCCCCC(=O)N(O)C1CC(=O)N(c2ccccc2)C1=O (stereo not drawn) | 16.2% (inactive) |
| CC(C)Cc1cc(C(=O)Nc2cc(Br)ccc2O)no1 | 22.3% (inactive) |
| CCSc1nc(C)nc2c1oc1ccccc12 | 19.6% (inactive) |
| CCOC(=O)c1cc2cc(-c3c(C(=O)OCC)oc4cc(O)cc(O)c4c3=O)ccc2o1 | 46.1% (inactive) |
| Cc1cc(C(=O)CCl)c(C)n1CC1COc2ccccc2O1 (stereo not drawn) | -124% (inactive) |
| FC(F)(F)c1cc(C(F)(F)F)c2ccc(N3CCN(c4ccccc4)CC3)nc2n1 | 61.6% (inactive) |
| C=CCn1c(C)cc(C2=NNC(=NCC)SC2)c1C | 136% (active) |
| O=C(Nc1nnc(COc2ccccc2)s1)Nc1ccccc1F | 1% (inactive) |
| C=C(C)COc1ccc(-c2n[nH]c(C)c2-c2ccccc2OC)c(O)c1 | 112% (active) |
| COc1ccc(NC(=O)/C(C#N)=C\c2cc(OC)c(OCc3ccc(C(=O)O)cc3)cc2Br)cc1 | 17.8% (inactive) |

| Structure (SMILES) | inhibition |
| --- | --- |
| O=[N+]([O-])c1cc(S(=O)(=O)CCCN2CCOCC2)ccc1F | -45.2% (inactive) |
| CCN(CC)S(=O)(=O)c1ccc2nc(COC(=O)c3n[nH]c4ccccc34)[nH]c2c1 | 66% (inactive) |
| O=[N+]([O-])c1c(NCCO)cc(Sc2nc3ccccc3s2)c2nonc12 | -6.6% (inactive) |
| CCOc1ccc2nc(Nc3nc4ccc(NC(C)=O)cc4s3)sc2c1 | 56.5% (inactive) |
| CSc1nc2sc3c(c2c(=O)[nH]1)CCc1ccccc1-3 | 12.2% (inactive) |
| CC1=C/C(=N\OS(=O)(=O)c2ccccc2)C=CC1=O | 141% (active) |
| CCOC(=O)C(C)Sc1nc2ccccc2c(=O)n1CC1CCCCC1 (stereo not drawn) | 61.7% (inactive) |
| O=C(Nc1cc(N2CCOCC2)ncn1)NC1(C(F)(F)F)Oc2ccc(Cl)cc2O1 (stereo not drawn) | 93.7% (active) |
| CCCCCn1c(SCCC(C)C)nc2c1c(=O)[nH]c(=O)n2C | 97.6% (active) |
| Cc1nnc(SCC(=O)N/N=C/c2cn(-c3ccccc3)nc2-c2ccc(F)cc2)n1-c1ccccc1 | -50.1% (inactive) |
| CC(C)(C)C1C/C(=C/c2ccco2)C(=O)/C(=C/c2ccco2)C1 (stereo not drawn) | 85.1% (active) |
| Cc1ccc(NC(=O)/C(=C/c2ccc([N+](=O)[O-])cc2)NC(=O)c2ccccc2)cc1 | -5.3% (inactive) |
| OCCCNc1nccc(-c2cc(Nc3cccc(Cl)c3)ncn2)n1 | 121% (active) |
| FC(F)(F)c1cc(-c2ccco2)nc(N2CCOCC2)n1 | 49.6% (inactive) |
| NC(N)=N/N=C/c1ccc(OCc2ccc(Cl)cc2Cl)cc1 | -25.2% (inactive) |
| COc1ccc(COC(=O)c2n[nH]c3ccccc23)cc1F | 15.5% (inactive) |
| O=C(/C=C/c1ccc(F)cc1)Nc1cccc(S(=O)(=O)Nc2cccc(C(F)(F)F)c2)c1 | 7.6% (inactive) |
| Cc1cc(-c2n[nH]c(=S)n2/N=C/C(Br)=C/c2ccccc2)n[nH]1 | 106% (active) |
| O=C(CCl)N(Cc1cccc([N+](=O)[O-])c1)c1cccc(Cl)c1 | 118% (active) |
| O=C(Nc1ccccc1C(F)(F)F)c1cc(-c2ccc(O)cc2)on1 | 77.8% (active) |
| COc1cc(SC#N)ccc1N=Cc1c(C)[nH]n(-c2ccc(C)cc2)c1=O | 34% (inactive) |
| O=C(Nc1ccccc1Cl)/C(Cl)=C(\Cl)S(=O)c1ccccc1 (stereo not drawn) | 122% (active) |
| CC(C)=CCc1c(O)c(CC=C(C)C)c2occ(-c3ccc(O)cc3)c(=O)c2c1O | 15.8% (inactive) |
| Cc1ccc(-c2csc(-c3c[nH]c4ccccc34)n2)cc1 | 53.5% (inactive) |
| CCCc1nc2ccccc2c(C(=O)OCC(=O)c2ccc3c(c2)NC(=O)CO3)c1CC | -11.4% (inactive) |
| O=C(CC(NC(=O)c1ccccc1)c1ccccc1)Nc1ccc(F)c(F)c1 (stereo not drawn) | 67.4% (inactive) |
